Experiment [1] has as its target T1, Serine/threonine-protein kinase 17A (Homo sapiens) (UniProt Q9UEE5).
T1 sequence (whole entry): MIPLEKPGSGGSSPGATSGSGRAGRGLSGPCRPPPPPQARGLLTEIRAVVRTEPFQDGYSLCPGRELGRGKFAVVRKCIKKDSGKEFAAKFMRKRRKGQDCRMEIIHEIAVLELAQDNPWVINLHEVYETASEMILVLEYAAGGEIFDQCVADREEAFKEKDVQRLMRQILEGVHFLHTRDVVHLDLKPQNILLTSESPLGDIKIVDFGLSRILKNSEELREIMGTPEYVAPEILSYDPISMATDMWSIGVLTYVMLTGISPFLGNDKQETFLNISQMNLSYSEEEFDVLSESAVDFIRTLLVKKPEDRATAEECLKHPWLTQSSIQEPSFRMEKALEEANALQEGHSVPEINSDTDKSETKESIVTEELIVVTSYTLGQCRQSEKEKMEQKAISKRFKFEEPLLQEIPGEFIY
To be noted: at 10 µM.

Experiment [2] has as its target T2, Dual specificity tyrosine-phosphorylation-regulated kinase 2 (Homo sapiens) (UniProt Q92630).
T2 sequence (whole entry): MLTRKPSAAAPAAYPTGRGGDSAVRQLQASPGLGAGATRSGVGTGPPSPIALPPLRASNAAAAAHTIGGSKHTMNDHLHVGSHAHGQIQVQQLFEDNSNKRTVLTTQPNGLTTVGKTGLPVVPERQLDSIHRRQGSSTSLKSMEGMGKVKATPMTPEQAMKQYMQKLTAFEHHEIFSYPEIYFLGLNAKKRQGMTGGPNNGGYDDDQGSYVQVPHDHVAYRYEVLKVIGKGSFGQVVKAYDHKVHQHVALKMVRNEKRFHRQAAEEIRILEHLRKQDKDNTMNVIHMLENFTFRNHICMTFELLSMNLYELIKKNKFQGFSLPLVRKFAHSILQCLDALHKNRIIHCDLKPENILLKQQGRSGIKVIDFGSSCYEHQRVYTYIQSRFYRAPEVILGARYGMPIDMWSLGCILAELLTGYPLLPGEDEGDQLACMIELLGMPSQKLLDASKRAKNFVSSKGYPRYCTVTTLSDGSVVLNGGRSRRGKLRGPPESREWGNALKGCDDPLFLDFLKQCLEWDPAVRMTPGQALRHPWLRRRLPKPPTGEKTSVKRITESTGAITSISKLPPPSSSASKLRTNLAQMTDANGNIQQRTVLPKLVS
To be noted: at 1 µM.

Experiment [3] addresses T2, Dual specificity tyrosine-phosphorylation-regulated kinase 2 (Homo sapiens). As to conditions: at 10 µM.
Experiment [4] deals with T3, Ephrin type-A receptor 1 (Homo sapiens) (UniProt P21709).
T3 sequence (whole entry): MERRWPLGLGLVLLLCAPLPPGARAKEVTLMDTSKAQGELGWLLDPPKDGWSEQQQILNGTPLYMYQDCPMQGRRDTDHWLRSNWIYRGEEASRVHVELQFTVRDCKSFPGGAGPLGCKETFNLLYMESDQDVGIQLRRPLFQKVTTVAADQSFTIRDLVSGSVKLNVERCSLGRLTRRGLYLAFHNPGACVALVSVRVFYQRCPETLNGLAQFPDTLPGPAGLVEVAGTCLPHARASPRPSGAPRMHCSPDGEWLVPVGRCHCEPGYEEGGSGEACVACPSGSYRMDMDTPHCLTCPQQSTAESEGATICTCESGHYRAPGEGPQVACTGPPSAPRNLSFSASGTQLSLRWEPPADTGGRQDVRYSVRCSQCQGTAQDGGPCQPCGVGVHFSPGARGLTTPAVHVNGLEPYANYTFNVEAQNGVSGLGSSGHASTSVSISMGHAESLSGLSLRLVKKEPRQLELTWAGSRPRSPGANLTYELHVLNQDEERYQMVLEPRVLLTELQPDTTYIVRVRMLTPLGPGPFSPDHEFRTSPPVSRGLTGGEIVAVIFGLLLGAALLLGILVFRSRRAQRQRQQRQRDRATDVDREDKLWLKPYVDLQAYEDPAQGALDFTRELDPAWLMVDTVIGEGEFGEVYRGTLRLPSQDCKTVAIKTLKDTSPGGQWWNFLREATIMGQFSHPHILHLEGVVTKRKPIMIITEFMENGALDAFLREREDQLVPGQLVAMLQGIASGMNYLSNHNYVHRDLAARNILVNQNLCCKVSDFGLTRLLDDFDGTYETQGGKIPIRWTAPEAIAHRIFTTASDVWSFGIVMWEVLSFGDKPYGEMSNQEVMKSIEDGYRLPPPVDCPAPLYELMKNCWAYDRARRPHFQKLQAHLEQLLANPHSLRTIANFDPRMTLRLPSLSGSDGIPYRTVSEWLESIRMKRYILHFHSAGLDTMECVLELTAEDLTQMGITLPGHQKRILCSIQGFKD
To be noted: at 1 µM.

The target of experiment [5] is T3, Ephrin type-A receptor 1 (Homo sapiens). To be noted: at 10 µM.
Experiment [6] addresses Ephrin type-A receptor 2 (Homo sapiens) (UniProt P29317). As to conditions: at 1 µM.
The target is the same in experiment [7]. To be noted: at 10 µM.
Experiment [8] addresses T4, Ephrin type-A receptor 3 (Homo sapiens) (UniProt P29320).
T4 sequence (whole entry): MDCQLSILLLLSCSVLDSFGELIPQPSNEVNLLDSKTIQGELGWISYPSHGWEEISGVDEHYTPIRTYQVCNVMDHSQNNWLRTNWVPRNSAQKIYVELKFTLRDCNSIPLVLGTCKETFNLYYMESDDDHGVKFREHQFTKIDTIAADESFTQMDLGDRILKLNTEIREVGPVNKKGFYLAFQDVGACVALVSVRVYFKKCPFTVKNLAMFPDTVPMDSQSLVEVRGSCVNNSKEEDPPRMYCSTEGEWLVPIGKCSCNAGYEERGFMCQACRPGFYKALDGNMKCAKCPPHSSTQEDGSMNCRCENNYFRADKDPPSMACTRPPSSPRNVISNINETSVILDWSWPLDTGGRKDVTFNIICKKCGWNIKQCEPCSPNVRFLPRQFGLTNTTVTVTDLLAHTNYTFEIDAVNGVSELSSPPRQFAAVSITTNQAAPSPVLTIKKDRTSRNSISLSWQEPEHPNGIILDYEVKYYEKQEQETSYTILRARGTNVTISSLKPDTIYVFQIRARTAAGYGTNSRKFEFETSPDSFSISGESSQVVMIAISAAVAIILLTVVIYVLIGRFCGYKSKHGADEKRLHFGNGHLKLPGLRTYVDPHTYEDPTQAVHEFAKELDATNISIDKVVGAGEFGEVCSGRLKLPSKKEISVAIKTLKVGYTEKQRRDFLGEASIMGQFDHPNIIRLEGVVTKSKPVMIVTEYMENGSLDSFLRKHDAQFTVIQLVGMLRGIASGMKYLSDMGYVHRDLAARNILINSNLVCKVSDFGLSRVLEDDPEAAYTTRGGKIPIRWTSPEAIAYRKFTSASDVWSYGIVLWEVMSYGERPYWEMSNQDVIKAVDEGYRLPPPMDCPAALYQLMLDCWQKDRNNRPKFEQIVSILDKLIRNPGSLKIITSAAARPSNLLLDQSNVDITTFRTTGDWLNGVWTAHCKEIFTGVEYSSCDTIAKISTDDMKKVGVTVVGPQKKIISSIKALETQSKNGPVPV
As to conditions: at 1 µM.

In experiment [9] the target is T4, Ephrin type-A receptor 3 (Homo sapiens). To be noted: at 10 µM.
In experiment [10] the target is Ephrin type-A receptor 4 (Homo sapiens) (UniProt P54764). As to conditions: at 1 µM.
The target is the same in experiment [11]. As to conditions: at 10 µM.
Experiment [12] deals with Ephrin type-A receptor 5 (Homo sapiens) (UniProt P54756). As to conditions: at 1 µM.
Experiment [13] has the same target. As to conditions: at 10 µM.
For experiment [14], the target named is Ephrin type-A receptor 7 (Homo sapiens) (UniProt Q15375). To be noted: at 1 µM.
Experiment [15] has the same target. As to conditions: at 10 µM.
The target of experiment [16] is T5, Ephrin type-A receptor 8 (Homo sapiens) (UniProt P29322).
T5 sequence (whole entry): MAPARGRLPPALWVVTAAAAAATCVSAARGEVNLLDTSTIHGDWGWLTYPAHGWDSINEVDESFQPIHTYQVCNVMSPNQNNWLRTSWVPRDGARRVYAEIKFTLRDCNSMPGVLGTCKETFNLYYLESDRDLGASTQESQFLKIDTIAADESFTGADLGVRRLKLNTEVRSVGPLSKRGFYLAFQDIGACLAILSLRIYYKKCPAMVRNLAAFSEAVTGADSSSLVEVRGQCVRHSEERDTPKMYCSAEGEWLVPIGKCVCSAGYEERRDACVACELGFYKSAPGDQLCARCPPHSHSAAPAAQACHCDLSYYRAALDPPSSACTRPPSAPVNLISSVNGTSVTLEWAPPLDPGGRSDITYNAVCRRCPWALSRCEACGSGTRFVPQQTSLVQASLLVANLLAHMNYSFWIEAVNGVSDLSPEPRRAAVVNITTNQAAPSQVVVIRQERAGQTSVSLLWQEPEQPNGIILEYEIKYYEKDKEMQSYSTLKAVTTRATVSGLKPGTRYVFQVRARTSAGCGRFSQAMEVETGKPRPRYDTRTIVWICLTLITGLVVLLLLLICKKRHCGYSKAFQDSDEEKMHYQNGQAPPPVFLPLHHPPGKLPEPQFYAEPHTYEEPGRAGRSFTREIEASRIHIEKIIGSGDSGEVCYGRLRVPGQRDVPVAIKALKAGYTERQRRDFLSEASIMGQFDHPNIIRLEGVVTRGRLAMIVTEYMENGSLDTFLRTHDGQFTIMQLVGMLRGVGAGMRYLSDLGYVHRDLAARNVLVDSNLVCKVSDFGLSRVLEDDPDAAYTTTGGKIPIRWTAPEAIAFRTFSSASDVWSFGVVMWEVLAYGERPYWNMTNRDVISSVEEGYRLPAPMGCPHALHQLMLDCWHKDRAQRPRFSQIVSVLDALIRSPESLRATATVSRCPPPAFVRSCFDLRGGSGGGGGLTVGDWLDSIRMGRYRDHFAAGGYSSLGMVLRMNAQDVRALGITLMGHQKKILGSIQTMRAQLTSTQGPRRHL
To be noted: at 1 µM.

Experiment [17] deals with T5, Ephrin type-A receptor 8 (Homo sapiens). As to conditions: at 10 µM.
The target in experiment [18] is T6, Ephrin type-B receptor 1 (Homo sapiens) (UniProt P54762).
T6 sequence (whole entry): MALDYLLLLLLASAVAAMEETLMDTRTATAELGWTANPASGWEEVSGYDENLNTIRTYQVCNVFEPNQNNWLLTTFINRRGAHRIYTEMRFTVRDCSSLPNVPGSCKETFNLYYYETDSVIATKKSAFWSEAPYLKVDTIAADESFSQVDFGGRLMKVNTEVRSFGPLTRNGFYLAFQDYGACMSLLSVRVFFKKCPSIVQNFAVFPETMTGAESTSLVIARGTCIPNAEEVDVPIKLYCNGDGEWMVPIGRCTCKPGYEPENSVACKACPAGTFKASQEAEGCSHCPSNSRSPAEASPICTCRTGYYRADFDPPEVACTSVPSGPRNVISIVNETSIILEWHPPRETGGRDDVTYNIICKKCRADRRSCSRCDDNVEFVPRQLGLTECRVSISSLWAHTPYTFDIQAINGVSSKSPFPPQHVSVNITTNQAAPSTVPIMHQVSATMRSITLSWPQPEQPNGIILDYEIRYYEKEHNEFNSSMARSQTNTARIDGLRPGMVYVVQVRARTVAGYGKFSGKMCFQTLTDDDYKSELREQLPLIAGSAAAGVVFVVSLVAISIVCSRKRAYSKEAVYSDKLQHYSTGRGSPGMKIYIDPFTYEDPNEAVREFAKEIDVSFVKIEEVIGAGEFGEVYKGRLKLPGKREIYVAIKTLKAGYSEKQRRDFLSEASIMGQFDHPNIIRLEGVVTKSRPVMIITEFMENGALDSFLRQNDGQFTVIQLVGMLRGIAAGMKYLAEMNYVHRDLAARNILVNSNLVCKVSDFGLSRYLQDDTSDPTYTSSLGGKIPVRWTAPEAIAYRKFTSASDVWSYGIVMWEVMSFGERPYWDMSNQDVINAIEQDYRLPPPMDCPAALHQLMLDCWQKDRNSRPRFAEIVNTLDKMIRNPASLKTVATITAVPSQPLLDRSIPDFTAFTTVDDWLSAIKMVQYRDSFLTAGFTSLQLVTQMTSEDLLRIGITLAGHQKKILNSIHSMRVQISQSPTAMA
To be noted: at 1 µM.

The structures appear in SMILES notation.

Ephrin type-A receptor 7 (Homo sapiens), sequence (Q15375 28-998 limits assumed): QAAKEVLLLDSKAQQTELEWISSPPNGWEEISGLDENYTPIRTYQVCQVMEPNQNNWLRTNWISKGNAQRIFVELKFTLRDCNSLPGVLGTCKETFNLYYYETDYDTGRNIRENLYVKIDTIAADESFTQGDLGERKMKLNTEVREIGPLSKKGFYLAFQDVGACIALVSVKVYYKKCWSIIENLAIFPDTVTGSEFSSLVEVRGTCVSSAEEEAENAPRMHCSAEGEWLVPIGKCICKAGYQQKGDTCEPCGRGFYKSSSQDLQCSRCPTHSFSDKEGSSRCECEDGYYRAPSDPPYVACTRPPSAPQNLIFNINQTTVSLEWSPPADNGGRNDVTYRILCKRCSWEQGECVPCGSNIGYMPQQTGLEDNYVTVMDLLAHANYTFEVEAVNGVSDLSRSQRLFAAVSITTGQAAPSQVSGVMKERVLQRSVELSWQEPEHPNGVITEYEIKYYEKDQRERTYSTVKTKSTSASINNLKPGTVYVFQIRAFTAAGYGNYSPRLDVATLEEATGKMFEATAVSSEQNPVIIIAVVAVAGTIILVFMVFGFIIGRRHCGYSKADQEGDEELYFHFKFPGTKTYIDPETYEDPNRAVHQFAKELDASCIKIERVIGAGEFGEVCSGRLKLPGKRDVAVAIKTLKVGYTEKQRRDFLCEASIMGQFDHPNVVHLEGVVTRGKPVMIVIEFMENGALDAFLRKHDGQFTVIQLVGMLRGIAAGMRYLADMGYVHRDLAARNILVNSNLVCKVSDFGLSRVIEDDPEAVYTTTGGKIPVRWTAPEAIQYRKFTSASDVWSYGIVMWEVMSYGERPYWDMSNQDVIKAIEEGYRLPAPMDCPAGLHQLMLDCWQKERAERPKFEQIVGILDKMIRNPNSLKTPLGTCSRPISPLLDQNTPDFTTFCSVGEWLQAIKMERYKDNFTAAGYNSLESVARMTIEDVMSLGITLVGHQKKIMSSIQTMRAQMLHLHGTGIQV
Ephrin type-A receptor 2 (Homo sapiens), sequence (P29317 whole entry): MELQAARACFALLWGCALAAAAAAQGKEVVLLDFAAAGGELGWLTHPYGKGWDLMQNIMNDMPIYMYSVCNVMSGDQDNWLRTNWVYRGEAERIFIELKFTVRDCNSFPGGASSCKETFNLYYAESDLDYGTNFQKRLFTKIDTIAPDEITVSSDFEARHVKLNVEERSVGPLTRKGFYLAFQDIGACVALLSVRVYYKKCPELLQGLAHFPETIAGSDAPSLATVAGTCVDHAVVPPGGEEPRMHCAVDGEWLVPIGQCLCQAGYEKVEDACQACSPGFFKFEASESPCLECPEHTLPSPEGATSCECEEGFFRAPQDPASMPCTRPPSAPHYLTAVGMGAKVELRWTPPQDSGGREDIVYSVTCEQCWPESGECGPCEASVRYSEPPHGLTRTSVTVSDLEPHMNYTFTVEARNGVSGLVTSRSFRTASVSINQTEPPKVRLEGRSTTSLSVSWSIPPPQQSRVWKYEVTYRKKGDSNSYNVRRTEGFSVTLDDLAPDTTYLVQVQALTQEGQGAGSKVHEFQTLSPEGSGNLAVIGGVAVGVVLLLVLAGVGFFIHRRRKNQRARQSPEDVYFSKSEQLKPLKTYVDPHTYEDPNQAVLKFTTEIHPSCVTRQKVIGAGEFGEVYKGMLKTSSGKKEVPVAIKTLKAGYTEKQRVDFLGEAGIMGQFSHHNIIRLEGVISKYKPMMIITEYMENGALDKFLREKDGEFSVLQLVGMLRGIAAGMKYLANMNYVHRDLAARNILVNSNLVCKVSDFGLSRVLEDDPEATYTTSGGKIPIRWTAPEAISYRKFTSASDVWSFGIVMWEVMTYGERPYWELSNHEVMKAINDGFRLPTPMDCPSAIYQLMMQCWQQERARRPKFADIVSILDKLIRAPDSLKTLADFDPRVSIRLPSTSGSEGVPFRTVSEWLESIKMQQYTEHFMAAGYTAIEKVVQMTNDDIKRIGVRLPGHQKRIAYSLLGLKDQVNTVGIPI
Ephrin type-A receptor 5 (Homo sapiens), sequence (P54756 whole entry): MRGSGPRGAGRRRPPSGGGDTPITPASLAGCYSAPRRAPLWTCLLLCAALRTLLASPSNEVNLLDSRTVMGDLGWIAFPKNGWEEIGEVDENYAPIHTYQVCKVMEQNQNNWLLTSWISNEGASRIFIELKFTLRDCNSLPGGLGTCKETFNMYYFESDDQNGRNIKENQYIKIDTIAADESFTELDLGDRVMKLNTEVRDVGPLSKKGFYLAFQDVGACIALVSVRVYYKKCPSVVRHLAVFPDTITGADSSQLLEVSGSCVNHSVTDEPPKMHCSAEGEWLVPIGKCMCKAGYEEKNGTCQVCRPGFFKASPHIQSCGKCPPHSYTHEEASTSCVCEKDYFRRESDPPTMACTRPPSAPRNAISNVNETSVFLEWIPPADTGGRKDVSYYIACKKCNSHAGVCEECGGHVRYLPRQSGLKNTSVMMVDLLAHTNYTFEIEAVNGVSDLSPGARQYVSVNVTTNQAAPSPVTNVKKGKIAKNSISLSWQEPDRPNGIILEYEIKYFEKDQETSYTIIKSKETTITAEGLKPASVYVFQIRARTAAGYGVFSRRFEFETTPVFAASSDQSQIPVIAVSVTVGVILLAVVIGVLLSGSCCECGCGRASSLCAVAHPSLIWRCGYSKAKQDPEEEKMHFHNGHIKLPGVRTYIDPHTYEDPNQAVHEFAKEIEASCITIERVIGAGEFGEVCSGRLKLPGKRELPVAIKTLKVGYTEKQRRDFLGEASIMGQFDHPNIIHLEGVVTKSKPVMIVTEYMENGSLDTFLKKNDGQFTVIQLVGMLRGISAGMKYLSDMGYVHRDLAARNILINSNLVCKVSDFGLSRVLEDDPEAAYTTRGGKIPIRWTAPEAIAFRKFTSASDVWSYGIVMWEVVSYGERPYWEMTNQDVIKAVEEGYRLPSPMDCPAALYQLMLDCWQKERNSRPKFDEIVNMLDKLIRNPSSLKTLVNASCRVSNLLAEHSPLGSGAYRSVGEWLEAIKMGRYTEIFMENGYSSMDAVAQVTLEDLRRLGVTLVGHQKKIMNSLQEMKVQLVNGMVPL
Ephrin type-A receptor 4 (Homo sapiens), sequence (P54764 whole entry): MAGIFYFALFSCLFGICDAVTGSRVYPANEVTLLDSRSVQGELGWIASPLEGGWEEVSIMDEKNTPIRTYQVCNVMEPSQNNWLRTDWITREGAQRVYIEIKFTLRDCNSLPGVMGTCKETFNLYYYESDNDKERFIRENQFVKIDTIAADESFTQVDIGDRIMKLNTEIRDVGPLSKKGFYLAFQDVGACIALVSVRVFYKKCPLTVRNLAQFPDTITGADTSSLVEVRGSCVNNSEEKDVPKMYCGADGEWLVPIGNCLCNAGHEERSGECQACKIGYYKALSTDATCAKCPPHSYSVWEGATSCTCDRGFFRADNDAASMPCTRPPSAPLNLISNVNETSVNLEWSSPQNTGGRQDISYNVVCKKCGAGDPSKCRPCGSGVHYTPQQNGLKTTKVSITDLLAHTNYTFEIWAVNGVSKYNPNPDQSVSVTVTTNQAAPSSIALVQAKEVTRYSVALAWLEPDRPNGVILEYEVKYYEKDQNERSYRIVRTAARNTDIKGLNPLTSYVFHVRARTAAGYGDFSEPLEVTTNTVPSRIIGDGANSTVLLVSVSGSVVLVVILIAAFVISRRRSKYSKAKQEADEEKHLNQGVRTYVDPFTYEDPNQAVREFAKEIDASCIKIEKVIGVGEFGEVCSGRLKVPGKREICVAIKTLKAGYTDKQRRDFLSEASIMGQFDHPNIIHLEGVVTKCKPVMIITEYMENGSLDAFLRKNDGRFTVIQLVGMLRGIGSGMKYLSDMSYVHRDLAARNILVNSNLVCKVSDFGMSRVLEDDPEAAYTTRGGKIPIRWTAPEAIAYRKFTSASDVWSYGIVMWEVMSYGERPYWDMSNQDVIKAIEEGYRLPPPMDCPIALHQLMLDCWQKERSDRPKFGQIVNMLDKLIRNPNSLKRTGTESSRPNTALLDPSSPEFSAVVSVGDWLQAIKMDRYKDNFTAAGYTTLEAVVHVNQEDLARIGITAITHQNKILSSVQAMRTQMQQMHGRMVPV

Turning to `CC(C)n1cnc2/c(=N/c3cccc(Cl)c3)nc(NCCO)[nH]c21`, the residual activity in experiment [1] came to 83%; in [2] it was 95%; in experiment [3] it was 69%; in experiment [4], 86%; in experiment [5] it was 42%; in experiment [6], 82%. Further, the residual activity in experiment [7] worked out at 65%; in [8], 82%; in experiment [9] it was 54%; in experiment [10] it was 110%; in [11], 75%; in experiment [12], 102%. Also, the residual activity in experiment [13] stood at 43%; in experiment [14], 83%; in [15], 43%; in [16], 97%; in experiment [17], 77%; in experiment [18], 81%.
Consider `O=c1c2ccccc2[nH]c(=S)n1CCN1CCC(=C(c2ccc(F)cc2)c2ccc(F)cc2)CC1`, for which the residual activity in experiment [1] worked out at 90%; in experiment [2] it was 102%; in experiment [3], 96%; in [4], 95%; in [5] it was 89%; in [6], 116%. Moreover, the residual activity in [7] stood at 100%; in experiment [8], 109%; in experiment [9], 96%; in experiment [10], 112%; in experiment [11], 100%; in experiment [12] it was 110%. The residual activity in experiment [13] was found to be 92%; in experiment [14], 106%; in experiment [15] it was 92%; in experiment [16], 115%; in experiment [17], 111%; in [18], 90%.

The term residual activity denotes the signal under treatment as a percentage of the control signal.
